Only some compounds are listed: those with a hit (about 6.1% of all), similar ones and a draw of the others.
HepG2 viability – counter-screen for TGF-b inhibitors: cytotoxicity in HepG2 cells; HepG2 CAGA-GFP viability, ATP luminescence, 18 h; Potency, µM (doses to about 46.1 µM), without a hit: top-dose activity change, negative = cytotoxicity, hits mostly cytotoxic; actives 0.76% (n = 410,000)
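CellTiter-Glo luminescence gave cytotoxicity after 18 hours at 37 degrees C. The cells were HepG2 CAGA-GFP in 1% FBS DMEM, stimulated with 500 pg/mL TGF-beta after compound addition. %Activity was normalised to no-cell wells (complete cell-killing) and DMSO (no toxicity), and curves were fitted and classified.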
RORg inh – inhibitors of mouse ROR gamma transcriptional activity; actives 5.4% (n = 310,000); Drosophila S2 Gal4-RORgamma UAS-luciferase reporter, 20 h; AID 2551; Potency, µM (top dose mostly 53.6 µM), inactives show at the highest dose activity change, negative = inhibition, hits mostly inhibitors; P51450; also: % is scaled to controls: 0 for no effect and ±100 for the full control effect; nearly all actives have a fitted effect of over 60% in size
Target sequence (P51450 whole entry, looked up, the tested form may be a part): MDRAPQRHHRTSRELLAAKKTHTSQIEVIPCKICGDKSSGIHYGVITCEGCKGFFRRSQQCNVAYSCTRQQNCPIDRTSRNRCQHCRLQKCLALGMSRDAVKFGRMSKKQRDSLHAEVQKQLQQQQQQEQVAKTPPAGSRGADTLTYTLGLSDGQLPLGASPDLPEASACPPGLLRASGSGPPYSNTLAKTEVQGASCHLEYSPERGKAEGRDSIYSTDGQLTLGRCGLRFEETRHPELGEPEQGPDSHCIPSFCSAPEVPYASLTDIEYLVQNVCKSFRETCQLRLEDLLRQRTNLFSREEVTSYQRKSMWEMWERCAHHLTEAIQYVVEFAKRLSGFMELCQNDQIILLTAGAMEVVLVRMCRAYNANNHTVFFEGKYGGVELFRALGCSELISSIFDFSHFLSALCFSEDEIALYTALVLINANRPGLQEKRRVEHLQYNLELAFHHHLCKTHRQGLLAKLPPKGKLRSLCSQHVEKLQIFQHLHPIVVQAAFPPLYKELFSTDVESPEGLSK
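Luminescence from a UAS-regulated Photinus luciferase reporter in stably transfected Drosophila Schneider cells is measured; decreased signal marks ROR gamma inhibition. Fusion expression is induced by 700 uM copper sulfate for 20 hr.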
TGFb inhibitor – TGF-b pathway inhibition. HepG2 CAGA-GFP TGF-b/SMAD3 reporter, GFP fluorescence, 18 h; TGF-beta stimulated, 500 pg/mL final. Potency, µM (series often up to 46.1 µM), for inactives: top-dose activity, negative = inhibition, actives largely listed as inhibitors. actives 1.2% (n = 410,000). AID 588855; also: % is scaled to controls: 0 for no effect and ±100 for the full control effect; nearly all actives have a fitted effect of over 65% in size
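HEPG2 CAGA-GFP cells (1000/well, DMEM with 1% FBS) were pre-incubated 2 h at 37 degrees C, given compound by pin tool, then stimulated with TGF-beta at 500 pg/mL final for 18 h before per-cell GFP fluorescence imaging.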
ATXN2 expr inh – ATXN2 expression inhibition; AID 1745845; Potency, µM (titrated, usually from 57 µM), for the others: at the highest dose activity change, negative = inhibition, actives largely listed as inhibitors; HEK-293 ATXN2-luciferase reporter, luminescence, 24 h; actives 0.72% (n = 360,000); also: % is scaled to controls: 0 for no effect and ±100 for the full control effect; nearly all actives have a fitted effect of over 55% in size
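ATXN2-luciferase reporter cells (luciferase flanked by upstream and downstream ATXN2 gene portions) were treated 24 h at 37 °C with compounds at up to 57 uM. SteadyGlo luminescence gave expression; GF-AFC fluorescence gave viability.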
S2 tox – cell viability loss in ATXN counter-screen | Potency, µM (series often up to 56.7 µM), usual class: cytotoxic | actives 0.49% (n = 400,000) | AID 651635 | S2 cells (HEK-293 line with an ATXN2-luciferase reporter) viability, CellTiter-Fluor protease fluorescence, 24 h; also: nearly all actives have a fitted effect of over 40% in size
VP16 counter – counter-screen for ROR gamma inhibitors: Gal4-VP16 reporter; Drosophila S2 Gal4-VP16 UAS-luciferase, luminescence, 20 h; actives 3.5% (n = 310,000); Potency, µM (highest dose often 53.6 µM), without a hit: at the highest dose activity, negative = inhibition, hits mostly inhibitors;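 also: Gal4-VP16 expression switched on by copper sulfate through the metallothionein promoter; % is scaled to controls: 0 for no effect and ±100 for the full control effect; nearly all actives have a fitted effect of over 50% in size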
* = called active by the depositor; i = inactive; ? = inconclusive; . = no result shown; ! = a repeat was not active; [ ] = another dose, or the depositor's remark. Calls follow the shape of the dose curve; as a rule, active = well fitted curve in the direction sought with a large enough effect; inconclusive = small, poorly fitted or top-dose-only effect, or another doubt; inactive = no such curve, though single readings can be large; an effect the other way counts as inactive or inconclusive. Potency is read from the fitted curve at half-maximal effect.

SMILES	HepG2 viability	RORg inh	TGFb inhibitor	ATXN2 expr inh	S2 tox	VP16 counter
COc1ccc(-c2cc(C(=O)NN)[nH]n2)cc1	9.9%	18.3%[10 µM]	19.5%	13.7%	i	?
Clc1ccc(SCc2cn3ccccc3n2)cc1	7.3%	8.91µM*	-2.1%	13.2%	i	-12.3%
CCCCC(=O)Nc1cccc(OCc2cc(=O)n3ccccc3n2)c1	-10.7%	.	-10.2%	.	.	.
O=C1C2C3C=CC(CC3)C2C(=O)N1/N=C/c1c[nH]c2ccccc12 (stereo not given)	5.2%	21.3%	7.1%	2.0%	?	-7.8%
Cc1c(C(=O)Nc2ccc(Br)cc2F)oc2ccc(S(=O)(=O)N3CCCCC3)cc12	5.1%	.	-12.2%	-0.1%	i	.
COc1ccc(NC(=S)Nc2cc(C)ccn2)c(OC)c1	-27.9%	6.31µM*	?	57.5%	i	3.16µM*
OC(CNc1ncnc2sccc12)c1ccccc1 (stereo not given)	-0.2%	?	?	-35.4%	i	6.31µM*
Cc1cc(C)c(C(=O)/C=C/c2cccc3ccccc23)c(=O)[nH]1	-42.4%	?	?	?	?	12.6µM*
O=C(Cc1ccc(NC(=O)N2CCSc3ncccc32)cc1)NCc1ccccc1	-17.3%	.	0.0%	.	.	.
COc1ccc(/C=N/N2C(=O)CSC2=S)cc1	-5.5%	15.8µM*	3.5%	3.2%	i	3.1%
COc1cccc(C(=O)Oc2c(CN3CCOCC3)cc(Cl)c3cccnc23)c1	-55.2%	2.82µM*	?	10µM*	?	4.47µM*
CCOc1ccccc1NC(=O)c1nc(S(=O)(=O)Cc2ccccc2F)ncc1Cl	-17.5%	.	?	.	.	.
Cc1ccc(/C=N/NC(=S)NC2CCS(=O)(=O)C2)cc1 (stereo not given)	-5.2%	7.94µM*	-10.6%	1.4%	i	5.01µM*
COc1ccc2oc(=O)c(C(=O)Nc3cccc(C(C)=O)c3)cc2c1	-32.7%	2µM*	32.7%	.	i	5.62µM*
CCOC(=O)C1=C(c2ccccc2)NC(N)=NC1c1ccc(OCc2ccc(C(=O)OC)cc2)cc1 (stereo not given)	-53.1%	-27.1%	?	25.1µM*	28.2µM*	1.0%
FC(F)(F)c1ccccc1NC(=S)N1CCCCCC1	-0.7%	?	-15.6%	0.8%	i	-6.7%
O=C(CN1C(=O)C2(SCC(=O)N2c2ccc(F)cc2)c2ccccc21)NC1CCCCC1 (stereo not given)	0.9%	.	-3.4%	5.5%	i	.
COc1ccccc1NC(=S)NCc1ccccc1Cl	-18.3%	8.91µM*	-19.5%	6.7%	i	7.08µM*
CC(C)(C)C(=O)Nc1sc2c(c1-c1nc3ccccc3[nH]1)CCCC2	-30.4%	0.794µM*	31.0%	-23.1%	i	?
C=C1C[C@]23CC[C@H]4C(CO)(CO)C[C@@H](O)C[C@@]4(C)[C@@H]2CC[C@H]1C3	.	26.7%	.	.	.	?
Clc1ccc2c(c1)C(N1CCNCC1)Cc1ccccc1S2 (stereo not given)	14.1µM*	-36.1%	?	?	31.6µM*	?
Cc1cccc(N2CCN(C(=O)C3CCC(CNS(=O)(=O)c4ccc(Br)s4)CC3)CC2)c1C (stereo not given)	0.0%	.	1.3%	-6.1%	i	.
Cc1ccc(-n2nc(CO)c(C(=O)NCc3cccs3)n2)cc1C	-6.5%	.	?	.	.	.
COCCN(C(=S)Nc1c(C)cc(C)cc1C)C(C)c1cccs1 (stereo not given)	-26.2%	10µM*	-6.2%	.	i	2.0%
COc1ccc(CNc2nc(-c3ccc4c(c3)OCO4)nc3ccccc23)c(OC)c1	.	13.3%	.	.	.	0.3%
SMILES	HepG2 viability	RORg inh	TGFb inhibitor	ATXN2 expr inh	S2 tox	VP16 counter
CSCC[C@H](NC(=O)[C@@H]1CCCN1C(=O)CNC(=O)[C@H](CCCCN)NC(=O)[C@H](Cc1cnc[nH]1)NC(=O)[C@H](CO)NC(=O)[C@H](CC(C)C)NC(=O)[C@H](CCCNC(=N)N)NC(=O)[C@@H]1CCCN1C(=O)[C@H](CCCNC(=N)N)NC(=O)[C@H](CCC(N)=O)NC(=O)[C@H](CCCNC(=N)N)NC(=O)[C@H](CCCNC(=N)N)NC(=O)[C@H](Cc1ccccc1)NC(=O)[C@@H](N)CCCCN)C(=O)N1CCC[C@H]1C(=O)N[C@@H](Cc1ccccc1)C(=O)O	.	8.9%	.	.	.	-1.0%
Cc1ccc2nc(CO)[nH]c2c1	-0.8%	.	6.0%	.	.	.
Cc1ccccc1NC1=C(Cl)C(=O)OC1OC(=O)c1ccco1 (stereo not given)	-38.3%	10µM*	-22.8%	?	?	-27.7%
CCOc1ccc(-c2cnc3n2CCCCC3)cc1	-0.2%	11.2µM*	4.8%	-7.7%	i	?
Cc1ccc(Cn2cc(S(=O)(=O)c3cccc(C)c3)c(=O)c3cc(F)c(N4CCOCC4)cc32)cc1	6.1%	.	-33.0%	.	.	.
Cc1cc(C)nc(/N=C(\NC(=O)C(C)(C)C)Nc2ccccc2)n1	-32.0%	-34.5%	0.0%	14.0%	i	-3.7%
Nc1ccccc1C(=O)/C=C/c1ccccc1	.	29.2%	.	.	.	20.4%
Cc1ncc(CO)c(/C=N/NC(=O)c2ccoc2C)c1O	-20.2%	.	7.7%	5.6%	i	.
CCn1nc(C)c(CNC(=O)c2ccc(OC3CCN(Cc4ccccn4)CC3)cc2)c1C	-6.0%	-15.4%	-6.0%	-27.0%	?	7.08µM*
O=C(Nc1ccccc1C(=O)OCc1cc(=O)n2nc(C3CC3)sc2n1)c1cccc(F)c1	7.1%	.	35.0%	6.8%	i	.
COc1ccccc1N1CCN(S(=O)(=O)c2c(C)sc3ncn(CC(=O)Nc4ccccc4F)c(=O)c23)CC1	-14.1%	.	1.8%	14.9%	?	.
COCCOC(=O)C1=C(C)NC(C)=C(C(=O)OC(C)C)[C@@H]1c1cccc([N+](=O)[O-])c1	.	10.2%	.	.	.	6.1%
S=C1NC(c2ccccc2)=NCN1c1ccccc1	-3.0%	10µM*	-8.3%	-13.4%	?	0.8%
CCOC(=O)OCC1OC(C#CC(C)(C)C)C=CC1OC(=O)OCC (stereo not given)	.	-2.5%[10 µM]	.	.	.	4.2%[10 µM]
Cc1ccc(C)c(S(=O)(=O)ON2C(=O)c3ccccc3C2=O)c1	-8.8%	?	?	-33.2%	?	11.2µM*
CCc1c(C)sc(NC(=S)Nc2nc(C)cc(C)n2)c1C(=O)OC	1.2%	-39.9%	6.8%	-9.4%	i	7.4%
Cc1cccc(NC(=O)CSc2nc3c(oc4ccccc43)c(=O)n2-c2ccccc2)c1C	-35.2%	.	-3.4%	-12.9%	?	.
Cc1onc(-c2ccccc2)c1C(=O)Cl	.	.	.	0.4%	i	.
CCC1CN(CCNC(=O)c2cc(C)nn2CC)Cc2cc(OC)ccc2O1 (stereo not given)	.	.	.	.	i	.
COCCNC(=S)NC(=O)c1ccc(C(C)(C)C)cc1	-15.0%	2µM*	4.0%	.	i	11.2µM*
Oc1ccc(NCc2ccccc2OCc2ccccc2)cc1	11.2µM*!	?	8.91µM*	?	.	?
Cc1ccc(C(O)(COC(=O)C(C)C)COC(=O)C(C)C)c(O)c1	7.2%	-105.9%	17.4%	-2.8%	i	31.6µM*
